PubChem BioAssay (Tox21)
Results filed as inconclusive are left out. The source made the active and inactive calls. Unless noted, calls come from the whole dose curve; as a rule, active = well fitted curve in the direction sought with a large enough effect in the repeat runs; inconclusive = weak or mixed curves; inactive = no such curve, though single readings can be large; an effect the other way counts as inactive or inconclusive.

Key:
[1] = qHTS assay to identify small molecule antagonists of the thyroid receptor (TR) signaling pathway - cell viability counter screen (AID 743064); note: nearly all actives have a fitted effect of over 50% in size
Procedure, shortened: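 Compounds were tested on GH3.TRE-Luc cells in the presence of T3 at 1 nM final. Following 23.5 h at 37 °C, cell viability was quantified by CellTiter-Fluor.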

[2] = test system: thyroid hormone receptor (rat, GH3 cells); assay: qHTS assay to identify small molecule agonists of the thyroid receptor (TR) signaling pathway (AID 743066; calls by dose curve)
[3] = qHTS assay to identify small molecule antagonists of the estrogen receptor alpha (ER-alpha) signaling pathway - cell viability counter screen (AID 743074; calls by dose curve;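 note: HEK293 cells carrying ER-alpha-UAS-bla reporter stimulated with 17beta-estradiol; nearly all actives have a fitted effect of over 45% in size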)
Aromatase (Homo sapiens) = Aromatase (Homo sapiens) (UniProt P11511); assay: qHTS assay to identify aromatase inhibitors (AID 743083); note: series mostly up to about 70 µM; nearly all actives have a fitted effect of over 55% in size
[4] = qHTS assay to identify aromatase inhibitors - cell viability counter screen (AID 743084);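 note: cells stimulated with testosterone during compound exposure; nearly all actives have a fitted effect of over 55% in size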
[5] = target: Aryl hydrocarbon receptor (Homo sapiens) (UniProt P35869); assay: qHTS assay to identify small molecule that activate the aryl hydrocarbon receptor (AhR) signaling pathway (AID 743085);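 note: HG2L7.5c1 human HepG2 liver cells with stably integrated DRE-driven firefly reporter; series mostly up to about 70 µM; nearly all actives have a fitted effect of over 15% in size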
Procedure, shortened: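 24 h compound exposure, 37C, HepG2-derived HG2L7.5c1 cells with DRE-responsive luciferase. Readouts: fluorescence viability, then luminescence at room temperature after 30 min.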

[6] = qHTS assay to identify small molecule that activate the aryl hydrocarbon receptor (AhR) signaling pathway - cell viability counter screen (AID 743086);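 note: HepG2 liver cells carrying the AhR DRE luciferase reporter; series mostly up to about 70 µM; nearly all actives have a fitted effect of over 45% in size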
Procedure, shortened: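 HepG2-AhR-luc (HG2L7.5c1) cells, 4000/well, were preincubated 5 h at 37C, exposed to compound in qHTS format for 24 hr at 37C, then given CellTiter-Fluor for 30 min; viability was read as fluorescence in the reporter wells.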

[7] = target: Peroxisome proliferator-activated receptor gamma (Homo sapiens) (UniProt P37231); assay: qHTS assay to identify small molecule agonists of the peroxisome proliferator-activated receptor gamma (PPARg) signaling pathway (AID 743094; active = well fitted activation curve with a large enough effect in the signal ratio in the repeat runs, not every such curve was filed as active; the % refers to the signal ratio)
Procedure, shortened: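 Agonism was assessed in a beta-lactamase reporter system, HEK293H cells with a stably integrated UAS-bla construct under PPARg control; the 17 h treatment at 37C preceded a 1 h room-temperature FRET substrate read.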

[8] = target: Peroxisome proliferator-activated receptor gamma (Homo sapiens) (UniProt P37231); assay: qHTS assay to identify small molecule antagonists of the peroxisome proliferator-activated receptor gamma (PPARg) signaling pathway (AID 743191; calls by dose curve; note: series mostly up to about 63 µM; nearly all actives have a fitted effect of over 30% in size)
Procedure, shortened: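 GeneBLAzer PPARg UAS-bla HEK293H cells carrying a UAS-driven beta-lactamase reporter were plated at 3000 cells/well, preincubated 5 h at 37C, then given compound for 17 h at 37C; LiveBLAzer B/G FRET substrate was read after 1 h at room temperature.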

[9] = qHTS assay to identify small molecule antagonists of the peroxisome proliferator-activated receptor gamma (PPARg) signaling pathway - cell viability counter screen (AID 743194); note: nearly all actives have a fitted effect of over 55% in size
Procedure, shortened: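 PPARg-UAS-bla HEK293H cells were plated, rested 5 h at 37 C, then treated with compounds plus rosiglitazone (50 nM final) for 17 h at 37 C; viability was then read by CellTiter-Glo luminescence after 30 min at room temperature.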

[10] = qHTS assay for small molecule agonists of the antioxidant response element (ARE) signaling pathway - cell viability counter screen (AID 743203; calls by dose curve; note: nearly all actives have a fitted effect of over 55% in size)
Procedure, shortened: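 ATP content via CellTiter-Glo luminescence served as the viability measure. Cells: ARE-bla HepG2, 2,000 per well. Exposure: 16 hrs, 37C/5% CO2.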

[11] = qHTS assay for small molecule activators of the heat shock response signaling pathway - cell viability counter screen (AID 743209); note: nearly all actives have a fitted effect of over 50% in size
Procedure, shortened: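 Compounds dissolved in DMSO were added to overnight-plated HSE-bla HeLa cells and left 5 h at 37 C. Cell viability was quantified by luminescence using CellTiter-Glo.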

[12] = qHTS assay for small molecule activators of the heat shock response signaling pathway (AID 743210; active = well fitted activation curve with a large enough effect in the signal ratio in the repeat runs, with a control signal flat, not every such curve was filed as active; the % refers to the signal ratio; note: series mostly up to about 63 µM)
Procedure, shortened: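 Heat shock element–beta-lactamase HeLa reporter cells; qHTS with compounds for 5 h at 37 C; detection by FRET substrate fluorescence after 2.5 h at RT.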

[13] = target: Estrogen receptor (Homo sapiens) (UniProt P03372); assay: qHTS assay to identify small molecule antagonists of the estrogen receptor alpha (ER-alpha) signaling pathway (AID 743069; active = well fitted curve in the direction sought with a large enough effect in the signal ratio in the repeat runs, not every such curve was filed as active; the % refers to the signal ratio)
Procedure, shortened: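 A 17beta-estradiol challenge was applied right after compound transfer to ER-alpha-UAS-bla HEK293 cells previously kept in charcoal-stripped serum. Plates stood 18 hr at 37C and 5% CO2; fluorescence was read following 2 hr FRET substrate loading at room temperature.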

[14] = target: Estrogen receptor (Homo sapiens) (UniProt P03372); assay: qHTS assay to identify small molecule agonists of the estrogen receptor alpha (ER-alpha) signaling pathway (AID 743075; calls by dose curve;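 note: HEK293 GripTite cells with ER-alpha and UAS-driven beta-lactamase reporter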)
[15] = target: Estrogen receptor (Homo sapiens) (UniProt P03372); assay: qHTS assay to identify small molecule agonists of the estrogen receptor alpha (ER-alpha) signaling pathway using the BG1 cell line (AID 743079); note: nearly all actives have a fitted effect of over 20% in size
[16] = qHTS assay to identify small molecule antagonists of the estrogen receptor alpha (ER-alpha) signaling pathway using the BG1 cell line (AID 743080; calls by dose curve;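 note: BG1 cells stimulated with 17beta-estradiol alongside compound; series mostly up to about 70 µM; nearly all actives have a fitted effect of over 25% in size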)
Procedure, shortened: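 Quantitative HTS on the Tox21 10K library: BG1 cells with endogenous ER-alpha and ERE-luciferase reporter, 17beta-estradiol stimulation, 21.5 h compound exposure, luminescence endpoint with parallel fluorescence cytotoxicity counter-read.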

[17] = qHTS assay to identify small molecule antagonists of the estrogen receptor alpha (ER-alpha) signaling pathway using the BG1 cell line - cell viability counter screen (AID 743081);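 note: compound given together with 17beta-estradiol as the ER stimulus; series mostly up to about 70 µM; nearly all actives have a fitted effect of over 45% in size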
[18] = qHTS assay for small molecule agonists of the antioxidant response element (ARE) signaling pathway (AID 743202; active = well fitted activation curve with a large enough effect in the signal ratio in the repeat runs, not every such curve was filed as active; the % refers to the signal ratio)
Procedure, shortened: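 Following a 16 h, 37 C exposure of reporter HepG2 cells (ARE-driven beta-lactamase, 2,000 cells/well) to compounds, FRET substrate was applied for 2 h at room temperature and fluorescence intensity recorded.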

Measured: Potency

Peroxisome proliferator-activated receptor gamma (Homo sapiens), sequence (P37231 whole entry, looked up): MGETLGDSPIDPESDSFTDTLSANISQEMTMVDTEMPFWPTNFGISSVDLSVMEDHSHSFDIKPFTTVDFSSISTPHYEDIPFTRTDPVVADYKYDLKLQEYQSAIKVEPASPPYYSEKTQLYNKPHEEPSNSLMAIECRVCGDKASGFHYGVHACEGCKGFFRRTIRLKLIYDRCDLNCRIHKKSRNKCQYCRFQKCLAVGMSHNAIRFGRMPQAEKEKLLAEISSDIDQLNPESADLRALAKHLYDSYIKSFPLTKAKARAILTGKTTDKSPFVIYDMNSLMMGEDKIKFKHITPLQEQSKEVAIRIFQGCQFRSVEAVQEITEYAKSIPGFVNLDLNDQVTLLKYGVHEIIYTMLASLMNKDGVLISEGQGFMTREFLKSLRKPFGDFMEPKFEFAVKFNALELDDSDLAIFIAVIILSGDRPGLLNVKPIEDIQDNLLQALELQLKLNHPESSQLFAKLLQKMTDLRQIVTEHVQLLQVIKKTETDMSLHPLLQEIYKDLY
Aryl hydrocarbon receptor (Homo sapiens), sequence (P35869 whole entry, looked up): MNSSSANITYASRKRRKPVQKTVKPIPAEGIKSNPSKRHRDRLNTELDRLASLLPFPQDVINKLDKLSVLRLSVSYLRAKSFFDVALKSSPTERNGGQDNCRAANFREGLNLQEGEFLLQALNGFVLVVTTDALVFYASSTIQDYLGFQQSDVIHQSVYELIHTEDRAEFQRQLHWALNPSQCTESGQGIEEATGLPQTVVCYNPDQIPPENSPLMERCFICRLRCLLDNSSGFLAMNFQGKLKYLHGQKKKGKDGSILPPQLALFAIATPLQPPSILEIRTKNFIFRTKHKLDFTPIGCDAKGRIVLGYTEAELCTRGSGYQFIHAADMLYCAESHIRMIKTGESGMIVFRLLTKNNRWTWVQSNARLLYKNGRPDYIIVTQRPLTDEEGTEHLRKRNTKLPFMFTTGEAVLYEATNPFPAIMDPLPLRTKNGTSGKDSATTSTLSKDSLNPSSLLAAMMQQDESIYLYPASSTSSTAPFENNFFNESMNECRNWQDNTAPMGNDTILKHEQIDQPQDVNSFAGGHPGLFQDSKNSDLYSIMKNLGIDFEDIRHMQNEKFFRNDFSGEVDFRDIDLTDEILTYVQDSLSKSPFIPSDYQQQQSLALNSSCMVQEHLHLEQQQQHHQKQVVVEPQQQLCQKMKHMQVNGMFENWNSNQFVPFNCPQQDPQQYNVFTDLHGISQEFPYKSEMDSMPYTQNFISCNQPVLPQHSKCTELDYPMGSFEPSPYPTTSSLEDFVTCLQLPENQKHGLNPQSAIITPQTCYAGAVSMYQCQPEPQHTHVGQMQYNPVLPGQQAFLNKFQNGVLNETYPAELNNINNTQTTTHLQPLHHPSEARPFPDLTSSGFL
Aromatase (Homo sapiens), sequence (P11511 whole entry, looked up): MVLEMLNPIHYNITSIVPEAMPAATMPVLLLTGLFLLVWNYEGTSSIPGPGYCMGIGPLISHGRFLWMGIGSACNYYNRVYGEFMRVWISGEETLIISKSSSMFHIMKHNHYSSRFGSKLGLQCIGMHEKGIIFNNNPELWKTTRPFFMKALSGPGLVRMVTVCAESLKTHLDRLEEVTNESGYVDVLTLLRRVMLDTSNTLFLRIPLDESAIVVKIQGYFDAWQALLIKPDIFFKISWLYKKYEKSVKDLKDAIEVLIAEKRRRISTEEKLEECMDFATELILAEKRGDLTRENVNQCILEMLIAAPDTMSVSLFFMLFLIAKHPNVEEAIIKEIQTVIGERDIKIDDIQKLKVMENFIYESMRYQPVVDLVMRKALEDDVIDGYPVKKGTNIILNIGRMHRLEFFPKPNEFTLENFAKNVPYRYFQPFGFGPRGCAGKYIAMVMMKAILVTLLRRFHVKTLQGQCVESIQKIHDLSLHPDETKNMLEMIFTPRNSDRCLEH
Estrogen receptor (Homo sapiens), sequence (P03372 whole entry, looked up): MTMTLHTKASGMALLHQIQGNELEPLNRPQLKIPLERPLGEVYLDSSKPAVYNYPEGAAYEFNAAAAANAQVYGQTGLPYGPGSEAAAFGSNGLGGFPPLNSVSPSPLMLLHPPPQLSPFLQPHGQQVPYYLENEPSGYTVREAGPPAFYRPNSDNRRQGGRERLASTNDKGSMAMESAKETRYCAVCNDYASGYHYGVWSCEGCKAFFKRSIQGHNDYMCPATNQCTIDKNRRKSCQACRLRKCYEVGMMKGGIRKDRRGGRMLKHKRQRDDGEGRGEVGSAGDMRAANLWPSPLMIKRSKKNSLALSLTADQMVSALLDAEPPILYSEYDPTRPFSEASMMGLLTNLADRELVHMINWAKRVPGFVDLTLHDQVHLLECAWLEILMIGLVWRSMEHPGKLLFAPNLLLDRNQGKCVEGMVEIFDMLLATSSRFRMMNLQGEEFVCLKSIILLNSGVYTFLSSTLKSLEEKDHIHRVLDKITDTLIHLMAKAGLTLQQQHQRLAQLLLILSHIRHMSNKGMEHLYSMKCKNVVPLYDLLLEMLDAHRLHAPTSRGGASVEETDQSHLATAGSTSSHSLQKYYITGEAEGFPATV

NC(CS)C(=O)O (stereo unspecified)
not listed: [13] | [14] | [15] | [16] | [17] | [18]
inactive: all other assays above

CCc1cc(S(=O)(=O)O)c2cc(C(C)C)cccc1-2
not listed: [3] | [6] | [18]
inactive: all other assays above

O=C(O)c1ccccc1S
not listed: [3] | [6] | [17] | [18]
inactive: all other assays above

C1=C\CC/C=C\CC/C=C\CC/1
not listed: [13] | [14] | [15] | [16]
inactive: all other assays above

C=C(C)[C@H]1CC=C(C)CC1
not listed: [2] | [7] | [8] | [16]
inactive: all other assays above

CCC(=O)/C=C/c1ccc(OC)cc1
not listed: [3] | [18]
inactive: all other assays above

Cc1ccccc1Br
not listed: [2] | [13] | [14] | [15] | [16]
inactive: all other assays above

COc1cc(O)cc(O)c1
not listed: [5] | [12] | [13] | [14] | [15] | [18]
inactive: all other assays above

OCC(CO)(CO)COCC(CO)(CO)CO
not listed: [16]
inactive: all other assays above

C=C(C)[C@@H]1CCC2=CC(=O)C[C@@H](C)[C@]2(C)C1
not listed: Aromatase (Homo sapiens) | [6] | [16] | [18]
inactive: all other assays above

O=C(O)c1ccccc1-c1ccc(C(F)(F)F)cc1
not listed: [7] | [8] | [13]
inactive: all other assays above

Cc1nccn1CC1CCc2c(c3ccccc3n2C)C1=O (stereo unspecified)
not listed: [16]
inactive: all other assays above

CCC(=O)Nc1cccc(N)c1
not listed: [2] | [18]
inactive: all other assays above

CCCC=O
not listed: [13] | [14] | [15] | [16] | [18]
inactive: all other assays above
